# Compounds without any hit were thinned out: in the full panel of roughly 83,000, 20% have a hit.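 96-well plates, one dose, 48 hours. Percent growth reported; active if below 10.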 Values without a mark were called inactive. Active and inactive are the calls of the source.
# Key:
# Assay in all cases: NCI-60 one-dose screen, 48 h (100 = growth as untreated, 0 = no growth, -100 = all killed)
# Conditions in all cases: 10 µM unless noted
# SR leukemia = tested on: SR leukemia
# RPMI-8226 leukemia = tested on: RPMI-8226 leukemia
# OVCAR-8 ovarian = tested on: OVCAR-8 ovarian
# OVCAR-5 ovarian = tested on: OVCAR-5 ovarian
# OVCAR-4 ovarian = tested on: OVCAR-4 ovarian
# SK-OV-3 ovarian = tested on: SK-OV-3 ovarian
# IGROV1 ovarian = tested on: IGROV1 ovarian
# OVCAR-3 ovarian = tested on: OVCAR-3 ovarian
# HS 578T breast = tested on: HS 578T breast
# NCI/ADR-RES ovarian = tested on: NCI/ADR-RES ovarian
# T-47D breast = tested on: T-47D breast
# BT-549 breast = tested on: BT-549 breast
# MDA-MB-435 melanoma = tested on: MDA-MB-435 melanoma
# SW-620 colon = tested on: SW-620 colon
# MCF7 breast = tested on: MCF7 breast
# HCT-116 colon = tested on: HCT-116 colon
# HCC-2998 colon = tested on: HCC-2998 colon
# KM12 colon = tested on: KM12 colon
SMILES,growth (SR leukemia),growth (RPMI-8226 leukemia),growth (OVCAR-8 ovarian),growth (OVCAR-5 ovarian),growth (OVCAR-4 ovarian),growth (SK-OV-3 ovarian),growth (IGROV1 ovarian),growth (OVCAR-3 ovarian),growth (HS 578T breast),growth (NCI/ADR-RES ovarian),growth (T-47D breast),growth (BT-549 breast),growth (MDA-MB-435 melanoma),growth (SW-620 colon),growth (MCF7 breast),growth (HCT-116 colon),growth (HCC-2998 colon),growth (KM12 colon)
O=c1nc(Nc2cccc(Cl)c2)oc2cc(Cl)oc(=O)c12,2.45% (active),26.8%,62.9%,88%,89.9%,98.4%,12.4%,51.6%,62.3%,89%,61.6%,91.2%,85.8%,74.1%,53.8%,55.1%,96.2%,81.7%
CCN(CC)CCOC(=O)Nc1c(C(C)C)cccc1C(C)C,101%,105%,102%,104%,108%,95.7%,100%,114%,105%,113%,103%,117%,102%,118%,101%,101%,114%,105%
CS(=O)CC(=N\O)/C(CS(C)=O)=N\O (stereo not drawn),99.8%,100%,95.5%,103%,103%,103%,109%,108%,106%,108%,108%,106%,106%,101%,90.7%,102%,105%,102%
N#Cc1ccc(OC(=O)Nc2cc(Cl)cc(Cl)c2)cc1,-30.4% [100 µM] (active),-13% [100 µM] (active),7.55% [100 µM] (active),9.02% [100 µM] (active),11.4% [100 µM],-6.95% [100 µM] (active),18% [100 µM],7.77% [100 µM] (active),-11.5% [100 µM] (active),-4.12% [100 µM] (active),-12.2% [100 µM] (active),-27.1% [100 µM] (active),-9.08% [100 µM] (active),4.92% [100 µM] (active),-25.7% [100 µM] (active),-62.7% [100 µM] (active),-8.43% [100 µM] (active),-15% [100 µM] (active)
CCCC1OC(c2ccco2)OCC1CC (stereo not drawn),106%,94.8%,101%,100%,115%,113%,95.1%,109%,118%,107%,103%,98.3%,108%,99.1%,117%,99%,101%,103%
COC(c1ccc2c(c1)OCO2)C(C)Br (stereo not drawn),88.6%,93.5%,101%,101%,100%,83.1%,91.4%,110%,91.2%,106%,71.8%,104%,90%,94.9%,110%,88.5%,105%,93.5%
Cc1ccc(N)c(S(=O)(=O)O)c1,79%,90.2%,103%,89%,83.7%,103%,206%,106%,113%,94.5%,101%,104%,117%,101%,98.9%,98.1%,95.7%,101%
CC(=O)C1C(=O)C(=O)N(c2ccc(Cl)c(Cl)c2)C1=O (stereo not drawn),91.2%,107%,101%,104%,88.5%,106%,98.6%,107%,103%,97%,93.2%,97.5%,103%,108%,89.1%,91.3%,101%,103%
Nc1cc(F)ccc1[N+](=O)[O-],114%,106%,118%,97.4%,106%,114%,98.4%,115%,98.7%,107%,104%,103%,111%,104%,97.6%,97.9%,102%,104%
O=C(O)c1c[nH]c2ccccc2c1=O,99.9%,97.8%,108%,93.9%,93.4%,92.3%,99.2%,107%,112%,104%,89.5%,101%,107%,108%,93.9%,95%,102%,100%
CCCNS(=O)(=O)c1ccc(Cl)cc1,98.9%,99.7%,104%,110%,102%,99.6%,105%,109%,88.1%,101%,–,–,93.3%,96.2%,93.3%,103%,98.9%,99.6%
CC(C)(N)CO[C@H]1C[C@H]2CC[C@@]1(C)C2(C)C,106%,108%,102%,95%,104%,112%,106%,93.6%,81.9%,103%,–,93.5%,94.7%,88.1%,92.5%,89.9%,102%,94.1%
C1Cc2onc(-c3noc4c3CCC4)c2C1,99.1%,113%,110%,103%,105%,106%,114%,115%,114%,–,108%,114%,113%,123%,99.2%,108%,115%,106%
CCC1CCC(C)NC1 (stereo not drawn),109%,98.6%,102%,107%,107%,111%,110%,104%,95.7%,–,106%,101%,104%,96.9%,95%,98.8%,106%,97.6%
C=CCS(C)(=O)=O,99.4%,104%,95.4%,101%,113%,90.3%,112%,108%,89.2%,104%,–,–,96.7%,95.4%,96.3%,94%,108%,88.3%
CC(=O)c1cccc(NS(=O)(=O)c2ccc(C)cc2)c1,36.6%,86.6%,90.1%,92.8%,79%,101%,62.8%,70.9%,86.9%,–,67.7%,74.8%,-21.4% (active),43.3%,39.8%,60.2%,65.4%,34.2%
C=C(C)COc1ccc(C(C)(C)C)cc1,96.3%,104%,95.4%,106%,103%,95.9%,112%,102%,90.1%,107%,–,–,93.4%,101%,98.5%,96%,111%,103%
Ic1cccs1,97.9%,106%,99.2%,107%,102%,115%,105%,107%,98.8%,98.8%,–,107%,107%,104%,97.9%,103%,108%,103%

# Source: PubChem BioAssay (NCI)
